# Measurements from PubChem BioAssay AID1117283 (Broad Institute, 2014).
# Potency and affinity values are given separately. A number with no mark means an inactive call.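 Rule for the calls: active = fluorescent signal decreased by at least 40%; inconclusive = no clear call, values can overlap the other calls; inactive = the rest, including activity opposite to the expected direction.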
# Experiment: fibronectin fibrillogenesis inhibitors in fibroblasts, dose response, AH1F cells, Alexa488-fibronectin fluorescence, cherry-pick, set 2 (AID 1117283);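 note: AH1F fibroblasts given Alexa488-labelled fibronectin at 24 nM final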
# Details: Alexa488-fibronectin deposition fluorescence, overnight; series mostly up to 35 µM; activity change, negative = inhibition: at the top concentration
row,Compound,"activity change, negative = inhibition"
1,C[C@@H]1CN([C@@H](C)CO)C(=O)c2cc(NC(=O)CCCN(C)C)ccc2O[C@H]1CN(C)Cc1ccc(-c2ccccc2)cc1,2.11%
2,Cc1ccc(S(=O)(=O)N2CC[C@@H]3[C@H](CO)Nc4ccc(-c5cccc(C(=O)N(C)C)c5)cc4[C@@H]32)cc1,1.14%
3,C[C@H]1CN([C@@H](C)CO)C(=O)c2cc(-c3ccccc3)cnc2O[C@H]1CN(C)C(=O)c1cccc(F)c1,-7.12%
4,C[C@@H]1CN([C@H](C)CO)C(=O)c2cc(-c3ccccc3)cnc2O[C@@H]1CN(C)Cc1ccccc1,2.01%
5,Cn1cc([N+](=O)[O-])c(C(=O)Nc2cc(Oc3ccccc3)cc([N+](=O)[O-])c2)n1,17.6%
6,O=C(CCNS(=O)(=O)c1cccc2nonc12)NC1CCCc2ccccc21 (configuration not stated),2.12%
7,COc1cccc(-c2ccc3c(c2)[C@@H]2[C@@H](CCN2S(=O)(=O)c2cccc(OC)c2)[C@H](CO)N3)c1,-8.42%
8,COCC(=O)Nc1ccc2c(c1)C(=O)N(C)[C@@H]1CC[C@@H](CC(=O)NCc3ccccc3Cl)O[C@H]1CO2,18.1% [at 30 µM]
9,C[C@H](CO)N1C[C@H](C)[C@@H](CN(C)C(=O)c2cccc(F)c2)Oc2ncc(-c3ccccc3)cc2C1=O,7.51%
10,C[C@@H]1CN([C@H](C)CO)C(=O)c2cc(NC(=O)CCCN(C)C)ccc2O[C@H]1CN(C)Cc1ccc(-c2ccccc2)cc1,3.78%
11,C[C@H](O)C#Cc1ccc2c(c1)O[C@@H](CN(C)C)[C@H](C)CN([C@@H](C)CO)S2(=O)=O,-3.5%
12,CO[C@H]1CN(C)C(=O)c2ccc(NC(=O)c3ccc(-c4ccccc4)cc3)cc2OC[C@H](C)NC[C@H]1C,4.53%
